GLP1R cytotox – cytotoxicity in counter-screen for GLP-1R inverse agonists | AID 624418 | HEK293 cAMP-luciferase reporter cells, luminescence, 24 h | 410,000 tested, 0.13% active | Potency, µM (top dose mostly 38.3 µM), for inactives: top-dose activity change, negative = inhibition, actives largely listed as inhibitors;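 note: loss of luciferase light is scored as toxicity; potency is the fitted concentration of half-maximal effect; % is set by controls: 0 for no effect and ±100 for the full control effect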
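Here, cytotoxicity is scored as loss of luminescence. The MLSMR collection was tested on cells seeded in medium containing 10% Nu serum, with a 24 hr compound exposure preceded by 12 hours of culture.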
DRD3 antagonist – blocks the human D3 dopamine receptor; 360,000 tested, 2.5% active; P35462; D3R cells, DiscoveRx beta-arrestin luminescence, antagonist mode; hits give low values; AID 652054; max response, negative = inhibition, %; in the data active = max response below about -50%; inconclusive = no clear call, values can overlap the other calls; note: % is set by controls: 0 for no effect and ±100 for the full control effect
Target sequence (P35462 whole entry, looked up): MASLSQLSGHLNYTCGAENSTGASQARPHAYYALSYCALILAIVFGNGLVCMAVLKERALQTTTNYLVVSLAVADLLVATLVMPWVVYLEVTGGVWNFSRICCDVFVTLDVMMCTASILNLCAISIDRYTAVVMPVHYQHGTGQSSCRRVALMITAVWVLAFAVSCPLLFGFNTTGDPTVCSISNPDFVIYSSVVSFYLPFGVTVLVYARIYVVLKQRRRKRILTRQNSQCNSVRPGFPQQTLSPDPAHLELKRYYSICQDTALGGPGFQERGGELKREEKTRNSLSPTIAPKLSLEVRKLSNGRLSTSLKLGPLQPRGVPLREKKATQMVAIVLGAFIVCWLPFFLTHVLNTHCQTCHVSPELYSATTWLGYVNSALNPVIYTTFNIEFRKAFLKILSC
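Cells expressing the human receptor were seeded at 1500 cells/well, incubated overnight at 37 degrees C in 5% CO2, then exposed to library compounds with dopamine controls for 90 minutes at 37 degrees C before luminescent detection.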
GLP1R inv ag – inverse agonists of human GLP-1 receptor; AID 624417; 410,000 tested, 1.6% active; Potency, µM (titrated, usually from 38.3 µM), inactives show at the highest dose activity change, negative = inhibition, hits mostly inhibitors; HEK293 GLP-1R CRE-luciferase, luminescence, 24 h; GLP-1R form is constitutively active; P43220; note: potency is the fitted concentration of half-maximal effect; % is set by controls: 0 for no effect and ±100 for the full control effect; nearly all actives have a fitted effect of over 55% in size
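Stable HEK293 clone (constitutively active GLP-1R + cAMP-response luciferase); 200 cells/uL plated, 12 h pre-culture, compound 24 hr, 37 deg C/5% CO2; detection reagent 12 min RT; luminescence.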
DRD3 agonist – agonists of human D3 dopamine receptor; D3R DiscoveRx beta-arrestin cells, luminescence, 90 min; max activation, %; 410,000 tested, 0.58% active; P35462; in the data active = max activation above about 30%; note: 0% is about no effect
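Agonist mode: compounds and dopamine controls were applied to plated cells for 90 min at 37 degrees C after an overnight attachment at 1500 cells/well. Luminescent read-out followed 30 - 60 minutes at room temperature with DiscoveRx detection reagent.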
ClpP mod – qHTS Assay for Activators of ClpP; ATP-dependent Clp protease proteolytic subunit (Bacillus subtilis (strain 168)), P80244; purified B. subtilis ClpP, FRET peptide cleavage, 20 min; Potency, µM (series often up to 57.5 µM), for the others: at the top dose activity change, negative = active; 340,000 tested, 1.9% active; AID 651965, 2013; active = well fitted falling curve with a large enough effect; inconclusive = small, poorly fitted or top-dose-only effect; inactive = no such curve, though single readings can be large or run the other way; note: potency is the fitted concentration of half-maximal effect; the source files actives as falling curves though it sought activators and does not explain the sign; nearly all actives have a fitted effect of over 65% in size
Target sequence (P80244 whole entry, looked up): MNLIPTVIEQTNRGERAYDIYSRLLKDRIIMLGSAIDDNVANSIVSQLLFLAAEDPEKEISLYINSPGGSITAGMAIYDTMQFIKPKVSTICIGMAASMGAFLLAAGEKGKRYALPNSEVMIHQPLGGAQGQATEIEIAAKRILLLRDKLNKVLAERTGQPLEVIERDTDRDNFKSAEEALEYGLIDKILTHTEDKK
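FRET quenching reversal measured ClpP activation: 10 microg/mL B. subtilis ClpP at pH 8 with the FRET-FV decapeptide, read at 430 nm after 320 nm excitation. The 20-min minus 0-min signal was scaled between DMSO/no-enzyme wells and ADEP (5.8 microM final).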
GLP1R ag – agonists of human GLP-1 receptor. HEK293 GLP-1R CRE-luciferase, luminescence, 4-6 h; cells express a hypersensitive GLP-1R form. P43220. 380,000 tested, 0.007% active. Potency, µM (highest dose often 45.6 µM), for inactives: at the highest dose activation, hits mostly activators. AID 624172; note: potency is the fitted concentration of half-maximal effect; % of control where 0% means no effect
* hit, by the source's call; ? = inconclusive; / = not tested or not shown. Most compounds without a hit are left out; they make up all but 5.7% or so of the library. Unless noted, calls come from the whole dose curve; as a rule, active = well fitted curve in the direction sought with a large enough effect; inconclusive = small, poorly fitted or top-dose-only effect, or another doubt; inactive = no such curve, though single readings can be large; an effect the other way counts as inactive or inconclusive.

SMILES	GLP1R cytotox	DRD3 antagonist	GLP1R inv ag	DRD3 agonist	ClpP mod	GLP1R ag
CCn1c(CNC(=O)C23CC4CC(CC(C4)C2)C3)nnc1SCC(=O)Nc1ccc(F)cc1	-2%	/	4%	-2	2%	0%
CCOc1ccccc1N(CC(=O)NC(C)(C)C)C(=O)c1ccc(CN2CCOCC2)o1	-11%	22	4%	-5	0%	-10%
CCOc1ccc(-c2cc(C(=O)N3CCC(C)CC3)c3ccccc3n2)cc1	-2%	-4	-5%	1	32µM*	12%
Cc1cccc(N2CCN(CC3CCCCC3)CC2)c1C	4%	-97*	-20%	-24	1%	0%
Cc1ccc(NC(=O)CSCc2cnn(-c3ccccc3)c2-n2cccc2)c(Cl)c1	22%	/	10µM*	70*	0%	/
CCCC(=O)Nc1ccc(C(=O)N/N=C/c2ccc([N+](=O)[O-])o2)cc1	-25%	-3	?	1	32µM*	-11%
CN(C(=O)c1cccc(NC(=O)Cc2ccc(NC(=O)C3CCCN(C(=O)C4CCC4)C3)cc2)c1)C1CCC1 (configuration not stated)	-5%	-27	26%	-1	1%	10%
CCCN(CC(=O)Nc1ccc(Cl)cc1Cl)C(=O)/C=C/c1cc(OC)ccc1OC	1%	11	?	-2	16µM*	7%
Cc1cc(=O)[nH]c(N=N/C(=N/Nc2ccccc2C)c2ccccc2)n1	?	?	?	-3	-3%	2%
COC(=O)c1cc(-c2c(C)oc3cc(O)ccc3c2=O)c(C)o1	2%	-15	6%	-16	25µM*	-6%
N=C(N)c1ccc(OCCCOc2ccc(C(=N)N)cc2Br)c(Br)c1	/	/	/	-23	/	-1%
COc1ccccc1CNC(=O)c1nn(-c2ccc(C)cc2)c(=O)c2c1c1ccccc1n2C	11%	14	13%	-9	14µM*	2%
c1ccc2c(c1)c1c(c3ccccc32)CN2CCCC2C1 (configuration not stated)	1%	?	?	-14	20µM*	-18%
Cc1csc(NC(=O)CSc2ncnc3c2cnn3-c2ccccc2Cl)n1	-19%	-16	?	3	-2%	-16%
Cc1ccccc1OC(=O)CSc1nnc(-c2cccs2)o1	6%	/	0%	9	53%	/
COc1ccccc1NC(=O)CSc1nc2c(oc3ccccc32)c(=O)n1-c1ccccc1F	-4%	/	-2%	9	-19%	/
C#CCn1cc(CNC[C@H]2O[C@@H](n3cnc4c(=O)[nH]c(N)nc43)[C@H](O)[C@@H]2O)c2ccccc21	2%	6	11%	7	-1%	7%
CCN(C(=O)CSc1nc(C)nc2sc(C)c(C)c12)c1ccc(F)cc1	5%	-2	-1%	-2	2%	1%
CC(c1ccccc1)N1CCC(CNC(=S)Nc2cccc(Cl)c2)C1 (configuration not stated)	?	?	3.2µM*	-11	/	4%
CCn1nccc1NC(=O)c1csc([C@@H]2O[C@H](CO)[C@H](O)[C@H](O)[C@H]2O)n1	6%	?	-2%	37*	1%	-4%
O=C(c1cccs1)N1CCN(c2ccc(Cl)cc2)CC1	5%	8	5%	-1	/	0%
CC(=O)c1cccc(NC(=O)c2sc(-n3nc(C)c(CCC(C)C)c3C)nc2C)c1	10%	/	3%	10	-5%	/
CCC(C(=O)NC(C)(C)C)n1c(C(c2ccccc2)c2ccccc2)nc2ccccc21 (configuration not stated)	2%	0	-19%	-11	-1%	/
CCC1(C)Cc2ccccc2C(Nc2c(C)n(C)n(-c3ccccc3)c2=O)=N1 (configuration not stated)	-7%	-6	2%	2	14µM*	-9%
COc1ccc(CN2CCC[C@]3(N[C@H](c4ccc(C(F)(F)F)cc4)[C@@H]4C(=O)N(Cc5ccccc5)C(=O)[C@@H]43)C2=O)cc1	-3%	-10	8.9µM*	0	-2%	-2%
SMILES	GLP1R cytotox	DRD3 antagonist	GLP1R inv ag	DRD3 agonist	ClpP mod	GLP1R ag
CCC(O)(CC)C(=O)N/N=C/c1cc(Br)cc(Br)c1O	-1%	-66*	?	-26	/	3%
O=C(CC1SC(N2CCCCC2)=NC1=O)Nc1ccc(C(=O)NCc2ccccc2)cc1 (configuration not stated)	-5%	14	3%	7	0%	2%
Cc1ccc(C)c(S(=O)(=O)N2CCN(C(=O)C3CC3C)CC2)c1 (configuration not stated)	15%	2	-9%	2	-9%	19%
CC(=O)Oc1ccc(Cn2c(C)c(C(=O)NCc3ccc4c(c3)OCCO4)sc2=O)cc1	5%	33	17%	5	0%	-2%
Brc1cccc(OCCN2CCc3ccccc3C2)c1	1%	-73*	?	8	-2%	1%
Cc1ccc(S(=O)(=O)NCCCN2CCCC2)cc1	-9%	-53*	10%	-17	1%	-2%
Cc1cc(C)cc(NC(=O)c2cc(CN3CCCC3)on2)c1	-5%	/	-9%	-15	-2%	/
ICC[n+]1csc2ccccc21	/	/	/	/	-4%	/
CC(C)Cn1c(-c2ccccc2)nc2ccccc2c1=O	-6%	11	2.8µM*	0	2%	7%
Cc1c(-c2nsc(NC(=O)c3cccs3)n2)nnn1-c1ccc(Cl)cc1	-19%	/	-7%	-10	-21%	/
Cc1ccc(Cl)cc1-n1c(CCC(=O)O)ccc1-c1cccs1	2%	/	-21%	0	-7%	/
Cc1ccc(NC(=O)CN2C(=O)CCn3nc(-c4cccn4C)cc32)cc1	-3%	/	-16%	3	2%	/
N#C/C(=C\c1ccc(-c2cc(Cl)ccc2Cl)o1)C(=O)Nc1ccccc1C(=O)O	2%	/	8%	33*	-3%	/
CCOc1ccc(CCNC(=O)c2ccc(CS(=O)(=O)Cc3ccccc3Cl)o2)cc1OCC	1%	/	-17%	-6	-2%	/
Cc1cnc(NC(=O)c2cc(S(=O)(=O)N(C)C)ccc2N2CCCC2)s1	-21%	-17	?	-17	/	0%
CC(=O)CCc1ccc(OCC(O)CNCCOc2ccc(C)cc2)cc1 (configuration not stated)	4%	-25	?	51*	/	0%
COc1ccc(C)cc1NC(=O)Cn1cc(S(=O)(=O)Cc2ccccc2Cl)c2ccccc21	-10%	/	?	2	0%	/

Assay outcomes deposited in PubChem by National Center for Advancing Translational Sciences (NCATS).
